Our source for the Potency and activity change, negative = cytotoxicity values is PubChem BioAssay (Tox21).

Records with an inconclusive call do not appear. Where a call stands in place of a potency, no number is given. A number with no mark means an inactive call. Active and inactive are the calls of the source. Calls come from the whole dose curve; as a rule, active = well fitted cell-killing curve with a large enough effect in the repeat runs; inconclusive = weak or mixed curves, or effect the other way; inactive = flat fitted curve, though single readings scatter.
Potency is the fitted concentration of half-maximal effect.

A short description of the experiment: Human pregnane X receptor (PXR) small molecule agonists, qHTS cell viability counter screen (AID 1346977). Note: nearly all actives have a fitted effect of over 50% in size. To be noted: PXR-Luc HepG2 viability, CellTiter-Fluor, 24 h; series mostly up to 92.4 µM. An excerpt:
U.S. Tox21 Program National Center for Advancing Translational Sciences [NCATS] NIH Chemical Genomics Center [NCGC] U.S. Environmental Protection Agency [EPA] National Institutes of Environmental Health Sciences [NIEHS] National Toxicology Program [NTP] U.S. Food and Drug Administration [FDA] Tox21 Assay Overview: The human pregnane X receptor (hPXR) regulates the expression of several drug metabolizing enzymes and induction of these proteins is a major mechanism for developing drug resistance in cancer. One such key enzyme catalyzing the drug metabolism is cytochrome P450 3A4 (CYP3A4). Changes in CYP3A4 expression affect drug metabolism, thereby reducing the therapeutic efficacy and altering toxicological response to a drug and which finally causes adverse drug interaction. To screen Tox21 libraries for compounds that activate hPXR-mediated CYP3A4 gene expression, PXR-Luc HepG2 cells were used. Also cytotoxicity of the compounds was tested in parallel by measuring the cell viability using CellTiter-Fluor assay system in the same wells.
Tox21 Assay Protocol Summary: PXR-Luc HepG2 cells were dispensed at 2,000 per well in 5uL of assay medium containing 5% charcoal-stripped FBS into white solid bottom 1536-well plates (Corning Life Sciences, Corning, NY) using a Multidrop Combi (Thermo Scientific, Waltham, MA) dispenser. The assay plates were incubated at 37 C and 5% CO2 for 5hr, and then 23nL of compounds dissolved in DMSO and positive control were transferred using a Pintool station (Wako, San Diego, CA). The assay plates were incubated at 37C and 5% CO2 for 24hr. For cytotoxicity read, after 23hr incubation at 37C, 1uL CellTiter-Fluor reagent (Promega Corporation, Madison, WI) was added to each well of the assay plates using Flying Reagent Dispenser (FRD, Aurora Discovery, San Diego, CA). After 1hr incubation at 37C and 5% CO2, the fluorescence signal was quantified using a ViewLux plate reader (PerkinElmer, Shelton, CT).
(In qHTS, concentration-response curves come from the screen itself.)
As for `COc1ccc(CCN(C)CCCN2CCc3cc(OC)c(OC)cc3CC2=O)cc1OC`, the Potency entry was “inactive”.

Take `COc1cc(OC)c2ccc(=O)oc2c1`: the Potency result was “inactive”.

Turning to `Cc1ccc(NC(=O)N(C)C)cc1NC(=O)N(C)C`, the Potency result was “inactive”.

Take `CCC1CCC(CCC(=O)O)C1` (stereo not given): the Potency entry was “inactive”.

For `CCCCCCCC(=O)OCCCCCC`, the Potency entry was “inactive”.

As for `Nc1cccc2c(N)cccc12`, the Potency is 5.45 µM (active).

In the case of `C1=CCC2CC=CC2C1` (stereo not given), the Potency entry was “inactive”.

For `O=C(Oc1ccccc1)c1ccc2ccccc2c1O`, the Potency entry was “inactive”.

On to `CCCCOC(=O)CCCCC(=O)OCCCC`, for which the Potency result was “inactive”.

As to `Nc1ccc(S(=O)(=O)NCc2ccccc2)cc1`, the Potency result is “inactive”.

In the case of `O=S(=O)(O)CO`, the Potency entry was “inactive”.

`CN1CCCN(C(c2ccccc2)c2ccc(Cl)cc2)CC1` (stereo not given): the Potency was 13.3 µM (active).

With `Nc1nc2ccc(OC(F)(F)F)cc2s1`, the Potency entry is “inactive”.

With `c1ccc(CNc2ncnc3c2ncn3C2CCCCO2)cc1` (stereo not given), the Potency entry is “inactive”.

Consider `CCN(Cc1cccc(S(=O)(=O)O)c1)c1ccc(C(=C2C=CC(=[N+](CC)Cc3cccc(S(=O)(=O)O)c3)C=C2)c2ccc(O)cc2S(=O)(=O)[O-])cc1`, for which the Potency is 18.6 µM (active).

`O=C(O)c1ccc(O)cc1O`: the Potency result is “inactive”.

Regarding `C=CCOC(=O)COCCC(C)C`, the Potency result is “inactive”.

For the compound `CCCCCCCCCCCSCC(=O)O`, the Potency entry was “inactive”.

Take `COC(OC)OC`: the Potency result was “inactive”.

For the compound `CC(C)C(=O)OCCOc1ccccc1`, the Potency entry was “inactive”.

As for `O=C1OC[C@H](Cc2cccc(O)c2)[C@H]1Cc1cccc(O)c1`, the Potency entry is “inactive”.

`CC(C)OC(=O)c1ccccc1C(=O)OC(C)C`: the Potency result was “inactive”.

In the case of `O=C1[C@@H]2[C@H]3CC[C@H](C3)[C@@H]2C(=O)N1CCCCN1CCN(c2ncccn2)CC1`, the Potency result is “inactive”.

For `O=C(O)CCS`, the Potency entry was “inactive”.

On to `CCCCCCCCCCCCCCN(C)C`, for which the activity change, negative = cytotoxicity was 0.682% [at 19 µM].

With `CCOC(=O)Oc1ccc(CCNC(=O)[C@H](CCSC)NC(C)=O)cc1OC(=O)OCC`, the Potency result was “inactive”.

Turning to `COc1cc(NC(C)CCCN)c2ncccc2c1` (stereo not given), the Potency is 29.8 µM (active).

With `CCCC(=O)OC(=O)CCC`, the Potency result was “inactive”.

`CC(C)C(O)C(C)(C)CO` (stereo not given): the Potency entry was “inactive”.

Regarding `COc1ccc(-c2cc(=S)ss2)cc1`, the Potency entry was “inactive”.

`CC(C)c1ccc(C#N)cc1`: the Potency entry was “inactive”.

On to `CC/C=C\C/C=C\C/C=C\CCCCCCCC(=O)OCC`, for which the Potency entry is “inactive”.

Regarding `O=C(C(=O)c1ccco1)c1ccco1`, the Potency entry is “inactive”.

For the compound `CCSC(=O)N(CC)CC`, the Potency entry was “inactive”.

Consider `O=C(O)CO`, for which the Potency result was “inactive”.

`O=[N+]([O-])c1ccc2ncccc2c1`: the Potency entry was “inactive”.

For `Cc1c(C2(c3cc(Br)c(O)c(Br)c3C)OS(=O)(=O)c3ccccc32)cc(Br)c(O)c1Br`, the Potency is 14.9 µM (active).

`Cc1ccc(Cl)cc1N`: the Potency entry was “inactive”.

For `Cc1ccc(N(CC2=NCCN2)c2cccc(O)c2)cc1`, the Potency entry is “inactive”.

With `CC(C)Cc1ccc(CC(=O)O)cc1`, the Potency result was “inactive”.
